In PubChem BioAssay (Tox21):
Records with an inconclusive call do not appear. Where a structure was tested more than once in an assay, its records may differ in their call. Active and inactive are the calls of the source. Unless noted, calls come from the whole dose curve; as a rule, active = well fitted curve in the direction sought with a large enough effect in the repeat runs; inconclusive = weak or mixed curves; inactive = no such curve, though single readings can be large; an effect the other way counts as inactive or inconclusive.

Columns and labels:
[1] = qHTS assay to identify small molecule antagonists of the estrogen receptor alpha (ER-alpha) signaling pathway using the BG1 cell line in the presence of 0.1 nM 17-beta-estradiol - cell viability counter screen (AID 1259241); note: nearly all actives have a fitted effect of over 40% in size
In short: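 Measures cytotoxicity alongside the ER-alpha antagonist readout: VM7Luc4E2 cells, charcoal-stripped serum, 0.1 nM 17beta-estradiol final, 22 hr compound incubation at 37C, CellTiter-Fluor fluorescence.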

[2] = qHTS assay to identify small molecule antagonists of the androgen receptor (AR) signaling pathway using the MDA cell line in the presence of 0.5 nM R1881 - cell viability counter screen (AID 1259242); note: nearly all actives have a fitted effect of over 45% in size
In short: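 qHTS format. MDA-kb2 (MMTV-luc, AR/GR responsive) + cpd + 0.5 nM R1881 final, 16 hr 37C/0% CO2 → CellTiter-Fluor 30 min → fluorescence intensity.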

[3] = target: Estrogen receptor (Homo sapiens) (UniProt P03372); assay: qHTS assay to identify small molecule antagonists of the estrogen receptor alpha (ER-alpha) signaling pathway using the BG1 cell line in the presence of 0.1 nM 17-beta-estradiol (AID 1259244); note: nearly all actives have a fitted effect of over 50% in size
In short: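 Reporter is a stably transfected luciferase under four estrogen responsive elements in VM7Luc4E2 cells expressing native full-length ER-alpha; inhibition of 0.1 nM (final) 17beta-estradiol-driven signal over 22 h is read by luminescence.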

[4] = qHTS assay to identify small molecule phospholipidosis (PLD) inducers (AID 1259344; active = well fitted curve in the direction sought with a large enough effect; an effect the other way counts as inactive or inconclusive)
In short: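 Read-out is LipidTOX Red fluorescence (ex 595/em 615) imaged in HepG2 cells after 24 h compound exposure at 37 C, with Hoechst nuclear counterstain (ex 352/em 461) allowing per-cell normalisation.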

[5] = qHTS assay to identify small molecule HDAC inhibitors (AID 1259364);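 note: wild-type HCT-116 cells with endogenous class I/II HDAC activity; top concentration of the series differs between compounds; nearly all actives have a fitted effect of over 45% in size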
In short: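 Quantitative high-throughput format: overnight-seeded HCT-116 cells got compounds for 2 hr at 37C; HDAC-Glo I/II reagent added, 30 min RT, luminescence measured.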

[6] = qHTS assay to identify small molecule HDAC inhibitors - cell viability counter screen (AID 1259365); note: series mostly up to about 92 µM; nearly all actives have a fitted effect of over 50% in size
In short: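 Following a 2hr exposure of overnight-plated wild-type HCT-116 cells to DMSO-delivered compounds, CellTiter-Glo was added and luminescence recorded after 30min at room temperature.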

[7] = qHTS assay to identify small molecule agonists of the sonic hedgehog signaling (Shh) pathway - cell viability counter screen (AID 1259366); note: nearly all actives have a fitted effect of over 50% in size
In short: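 After a 4hr attachment at 37C, NIH/3T3 cells bearing an integrated Gli1-driven luciferase reporter were dosed with compounds. Treatment lasted 24hr, with the final hour including CellTiter-Fluor for a fluorescence viability measurement.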

[8] = qHTS assay to identify small molecule agonists of the sonic hedgehog signaling (Shh) pathway (AID 1259368; calls by dose curve;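 note: NIH/3T3-derived 3T3Gli1-Luc cells carrying a stable Gli1-driven firefly luciferase reporter; series mostly up to about 92 µM; nearly all actives have a fitted effect of over 15% in size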)
In short: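 Quantitative high-throughput format using a Gli1-driven firefly luciferase reporter line derived from NIH/3T3 cells. After a 24 hr compound treatment at 37 C and 5% CO2, luminescence reported Gli1 response element activity.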

[9] = qHTS assay to identify small molecule antagonists of the sonic hedgehog signaling (Shh) pathway - cell viability counter screen (AID 1259367); note: nearly all actives have a fitted effect of over 55% in size; note: potency is the fitted concentration of half-maximal effect
In short: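 Fluorescence read-out (CellTiter-Fluor, 1 hr at 37C) taken after 23 hr compound treatment of 3T3 Gli1-Luc cells stimulated with conditioned medium. Cells were seeded at 2,000 per well and pre-incubated 4 hr.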
% is set by controls: 0 for no effect and ±100 for the full control effect.

Estrogen receptor (Homo sapiens), sequence (P03372 whole entry, looked up): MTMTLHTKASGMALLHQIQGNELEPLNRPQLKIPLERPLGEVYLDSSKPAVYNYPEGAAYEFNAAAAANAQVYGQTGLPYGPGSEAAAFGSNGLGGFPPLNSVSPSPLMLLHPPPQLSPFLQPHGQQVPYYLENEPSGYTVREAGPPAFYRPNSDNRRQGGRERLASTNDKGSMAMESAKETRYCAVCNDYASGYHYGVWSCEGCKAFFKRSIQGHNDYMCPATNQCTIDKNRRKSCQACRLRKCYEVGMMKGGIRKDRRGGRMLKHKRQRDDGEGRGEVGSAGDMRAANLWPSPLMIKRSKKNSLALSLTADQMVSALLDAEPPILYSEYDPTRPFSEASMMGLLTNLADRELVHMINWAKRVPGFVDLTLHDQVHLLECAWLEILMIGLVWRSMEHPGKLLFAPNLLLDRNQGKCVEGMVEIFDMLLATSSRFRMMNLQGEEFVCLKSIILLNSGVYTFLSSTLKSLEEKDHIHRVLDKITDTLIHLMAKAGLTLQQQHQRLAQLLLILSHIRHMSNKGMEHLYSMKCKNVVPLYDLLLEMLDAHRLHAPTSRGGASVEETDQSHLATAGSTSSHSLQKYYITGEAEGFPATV

CCCCCCC(=O)CCCCCC/C=C/C[C@@H](O)[C@H](O)[C@@](N)(CO)C(=O)O
inactive: activity change, negative = cytotoxicity [1] 7.82% [at 19 µM] | viability change, negative = cytotoxic [2] 8.38% [at 19 µM] | activity change, negative = inhibition [3] 5.03% [at 19 µM] | Potency [4] | activity change, negative = inhibition [5] 6.81% [at 19 µM] | activity change, negative = cytotoxicity [6] -0.234% [at 19 µM] | viability change, negative = cytotoxic [7] 4.09% [at 19 µM] | activity change [8] -0.137% [at 18.9 µM]

CC(C)(C)C(=O)Cl
inactive: outcome [1] | Potency [2] | Potency [3] | Potency [5] | outcome [6] | Potency [7]

Cn1c(CCCC(=O)O)nc2cc(N(CCCl)CCCl)ccc21
inactive: outcome [1] | Potency [2] | Potency [3] | Potency [4] | Potency [5] | outcome [6] | Potency [7] | Potency [9] | outcome [8]

O=c1[nH]oc2c1CCNC2
inactive: outcome [1] | Potency [2] | Potency [3] | Potency [4] | Potency [5] | outcome [6] | Potency [7] | Potency [9] | outcome [8]

S=C=S
inactive: outcome [1] | Potency [2] | Potency [3] | Potency [4] | Potency [5] | Potency [7] | Potency [9] | outcome [8]

CCOC(=O)NC(C)(C)Cc1ccc(Cl)cc1
inactive: outcome [1] | Potency [2] | Potency [3] | PLD induction [4] 18.3% [at 1.53 µM] | Potency [5] | outcome [6] | Potency [7] | Potency [9] | outcome [8]

C[C@]12C=CC(=O)C=C1CC[C@@H]1[C@@H]2CC[C@@]2(C)[C@H]1CC[C@]2(C)O
inactive: outcome [1] | Potency [2] | Potency [3] | Potency [4] | Potency [5] | outcome [6] | Potency [7] | Potency [9] | outcome [8]

COc1ccc(CN2CCNCC2)c(OC)c1OC
inactive: outcome [1] | Potency [2] | Potency [3] | Potency [4] | Potency [5] | outcome [6] | Potency [7] | outcome [8]

C[C@H](CN1CCOCC1)C(C(=O)N1CCCC1)(c1ccccc1)c1ccccc1
inactive: outcome [1] | Potency [2] | Potency [3] | Potency [4] | Potency [5] | outcome [6] | outcome [8]

CN(C)C1CCCCC1
inactive: outcome [1] | Potency [2] | Potency [3] | Potency [5] | outcome [6] | Potency [7]

CCC1(CC)C(=O)C=CNC1=O
inactive: outcome [1] | Potency [2] | Potency [3] | Potency [4] | Potency [5] | outcome [6] | Potency [7] | outcome [8]

COc1cc(CCN)cc(OC)c1OC
inactive: outcome [1] | Potency [2] | Potency [3] | Potency [4] | Potency [5] | Potency [7] | Potency [9] | outcome [8]

Cc1ccc2c(c1)C1CN(C)CCC1N2 (stereo not given)
inactive: activity change, negative = cytotoxicity [1] -3.08% [at 19 µM] | viability change, negative = cytotoxic [2] -1.32% [at 19 µM] | activity change, negative = inhibition [3] -0.7% [at 19 µM] | Potency [4] | activity change, negative = inhibition [5] -0.403% [at 19 µM] | activity change, negative = cytotoxicity [6] 1.1% [at 19 µM] | viability change, negative = cytotoxic [7] -5.79% [at 19 µM] | viability change, negative = cytotoxic [9] 5.33% [at 19 µM] | activity change [8] 0.824% [at 18.9 µM]

C=C(C)[C@H]1CN[C@H](C(=O)O)[C@H]1CC(=O)O
inactive: outcome [1] | Potency [2] | Potency [3] | Potency [4] | Potency [5] | outcome [6] | Potency [7] | Potency [9] | outcome [8]

CC(C)(O)C(Cl)(Cl)Cl
inactive: outcome [1] | Potency [2] | Potency [3] | Potency [4] | Potency [5] | Potency [7] | Potency [9] | outcome [8]

CC(C)(C)c1cc(O)ccc1O
inactive: outcome [1] | Potency [2] | Potency [3] | Potency [4] | Potency [5] | Potency [7] | outcome [8]

CC1NCCOC1c1ccccc1 (stereo not given)
inactive: outcome [1] | Potency [2] | Potency [3] | Potency [4] | Potency [5] | outcome [6] | Potency [7] | Potency [9] | outcome [8]

Oc1ccc(Cc2ccc(O)cc2)cc1
inactive: outcome [1] | Potency [2] | Potency [3] | Potency [5] | outcome [6] | Potency [7]

O=C(CCl)NCO
inactive: outcome [1] | Potency [2] | Potency [3] | Potency [5] | outcome [6] | Potency [7] | Potency [9] | outcome [8]

CCOc1cc(OP(=S)(OC)OC)nc(CC)n1
inactive: outcome [1] | Potency [2] | Potency [3] | Potency [5] | outcome [6] | Potency [7] | Potency [9] | outcome [8]

C=C(Cl)CCl
inactive: outcome [1] | Potency [2] | Potency [3] | Potency [5] | outcome [6] | Potency [7] | Potency [9] | outcome [8]

C1CN2CCC1CC2
inactive: outcome [1] | Potency [2] | Potency [3] | Potency [5] | outcome [6] | Potency [7] | Potency [9] | outcome [8]

O=C(NC(=O)c1c(F)cccc1F)Nc1cc(Cl)c(F)c(Cl)c1F
inactive: outcome [1] | Potency [2] | Potency [3] | Potency [5] | outcome [6] | Potency [7] | Potency [9] | outcome [8]

N=C(N)[Se]
inactive: outcome [1] | Potency [2] | Potency [3] | Potency [5] | outcome [6] | Potency [7] | Potency [9] | outcome [8]

O=C(O)C(Br)(Br)Br
inactive: outcome [1] | Potency [2] | Potency [3] | Potency [5] | outcome [6] | Potency [7] | Potency [9] | outcome [8]

CC(=O)CN(CC(C)=O)N=O
inactive: outcome [1] | Potency [2] | Potency [3] | Potency [5] | outcome [6] | Potency [7] | Potency [9] | outcome [8]

CCC(C)(C#N)N=NC(C)(C#N)CC (stereo not given)
inactive: outcome [1] | Potency [2] | Potency [3] | Potency [5] | outcome [6] | Potency [7] | Potency [9]

O=CCCl
inactive: outcome [1] | Potency [2] | Potency [3] | Potency [5] | outcome [6] | Potency [7] | Potency [9]

C=CC1(C)OC(=O)N(c2cc(Cl)cc(Cl)c2)C1=O (stereo not given)
inactive: outcome [1] | Potency [2] | Potency [3] | Potency [5] | outcome [6] | Potency [7] | outcome [8]
54.2 µM (active) and inactive: Potency [9]

COC(=O)c1ccccc1CS(=O)(=O)NC(=O)Nc1nc(OC)cc(OC)n1
inactive: outcome [1] | Potency [2] | Potency [3] | Potency [5] | outcome [6] | Potency [7] | Potency [9] | outcome [8]

C/C(=N\NC(=O)Nc1cc(F)cc(F)c1)c1ncccc1C(=O)O
inactive: outcome [1] | Potency [2] | Potency [3] | Potency [5] | outcome [6] | Potency [7] | Potency [9] | outcome [8]

O=C(Cl)C(Cl)(Cl)Cl
inactive: outcome [1] | Potency [2] | Potency [3] | Potency [5] | outcome [6] | Potency [7] | Potency [9] | outcome [8]

CN(C)CCN(C)C
inactive: outcome [1] | Potency [2] | Potency [3] | Potency [5] | outcome [6] | Potency [7] | Potency [9]
